Assay outcomes deposited in PubChem BioAssay by National Center for Advancing Translational Sciences (NCATS).
HT1080-NT tox – kills 2HG-producing HT-1080-NT fibrosarcoma cells; HT-1080-NT fibrosarcoma viability, CellTiter-Glo ATP luminescence, 48 h; Potency, µM (series often up to 46.1 µM), without a hit: at the top dose activity, negative = less viability, hits mostly cytotoxic; hit rate 1.6% among 360,000; AID 686970;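 note: NT is the 2HG producing partner of a matched IDH1 knockdown line; 0% = DMSO-treated cells and -100% = media-only wells without cells; nearly all actives have a fitted effect of over 55% in size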
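Read-out is CellTiter-Glo luminescence after 10 minutes at room temperature, following 48 hours' compound treatment of HT-1080-NT cells (750 cells/well, RPMI, 5% FBS, 37 degrees C).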
TDP1 cell CPT – growth inhibition of DT40 Tdp1-/-;hTDP1 cells with camptothecin (screen for TDP1 inhibitors); hit rate 12% among 420,000; Potency, µM (top dose mostly 46.2 µM), for inactives: at the top dose activity change, negative = growth inhibition, usual class: inhibitors; chicken DT40 Tdp1-/-;hTDP1 cells + 20 nM CPT, ATP luminescence, 48 h; note: nearly all actives have a fitted effect of over 55% in size
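Chicken DT40 Tdp1-/- cells stably complemented with human TDP1 were seeded at 400 cells/well in medium containing 20 nM camptothecin, exposed to pin-transferred compounds, and grown at 37 °C for at least 48 hr. Viability was read as ATP luminescence.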
KB-V1 MDR tox – kills drug-selected multidrug resistant KB-V1 cells. AID 1347076. Potency, µM (doses to about 46.1 µM), actives largely listed as cytotoxic. hit rate 3.4% among 400,000. KB-V1 MDR cells viability, CellTiter-Glo, 72 h; note: nearly all actives have a fitted effect of over 60% in size
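Readout: CellTiter-Glo luminescence, 10 min after addition. Cells: KB-V1 MDR subline, 72 h at 37 degrees C with compound. Analysis: corrected, normalized data fitted to concentration-effect curves.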
HT1080 IDH1KD tx – kills HT-1080 cells with IDH1 knockdown; Potency, µM (titrated, usually from 46.1 µM), without a hit: top-dose activity, negative = toxicity, hits mostly cytotoxic; AID 686971; HT-1080 IDH1 knockdown viability, ATP luminescence, 48 h; hit rate 2% among 360,000;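 note: 0% = DMSO wells and -100% = cell-free medium wells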
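After a 2 h attachment period, IDH1KD HT-1080 cells took pin-transferred compound for 48 h at 37 °C; ATP-based luminescence after 10 min room-temperature reagent incubation reported viability.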
KB-3-1 cytotox – kills parental KB-3-1 adenocarcinoma cells | KB-3-1 viability, CellTiter-Glo ATP luminescence, 72 h | Potency, µM (highest dose often 46.1 µM), actives largely listed as cytotoxic | hit rate 1.4% among 400,000 | AID 1347075; note: nearly all actives have a fitted effect of over 60% in size
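Luminescent ATP read-out (CellTiter-Glo) measures survival of drug-naive KB-3-1 cells after 72 h compound exposure at 37 °C. Titration series was screened from lowest to highest concentration, with DMSO vehicle plates as background controls.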
DT40 TDP1 no CPT – qHTS for Inhibitors of human tyrosyl-DNA phosphodiesterase 1 (TDP1): qHTS in cells in absence of CPT. DT40 Tdp1-/- hTDP1 cells, no CPT, ATP luminescence, 48 h. Potency, µM (top dose mostly 46.2 µM), without a hit: at the highest dose activity change, negative = growth inhibition, hits mostly inhibitors. hit rate 15% among 420,000; note: nearly all actives have a fitted effect of over 55% in size
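Readout: luminescence from CellTiter-Glo after 30 min in the dark at RT. Cells: DT40 Tdp1-/- with stable hTDP1, 400/well. Exposure: compounds alone, ≥48 hr, 37 °C.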
Active calls of the source: *; i = inactive; u = inconclusive; x = not tested or not shown; ! = repeats disagree; [ ] = another dose, or the depositor's remark. Rows were chosen to be rich in hits. Some 19% of all compounds tested hit in one or more screens of this group. Calls come from the whole dose curve; as a rule, active = well fitted curve in the direction sought with a large enough effect; inconclusive = small, poorly fitted or top-dose-only effect, or another doubt; inactive = no such curve, though single readings can be large; an effect the other way counts as inactive or inconclusive. Unless noted, % is set by controls: 0 for no effect and ±100 for the full control effect; potency is the fitted concentration of half-maximal effect.

SMILES | HT1080-NT tox | TDP1 cell CPT | KB-V1 MDR tox | HT1080 IDH1KD tx | KB-3-1 cytotox | DT40 TDP1 no CPT
CCOc1ccc(Oc2ccc(S(=O)(=O)N3CCOCC3)cc2NC(=O)C2=COCCO2)cc1 | -6.4% | u | u | 2.5% | i | 23.1µM*
COc1ccc(CN2C(=O)C(CC(=O)NCCCCc3ccccc3)CC(C(=O)N(C)C)=C2C)cc1 (centres undefined) | 1.7% | u | i | 15.8% | i | 18.4µM*
C=CCC1C=CCC(CC=C)N1C(=O)c1ccccc1[N+](=O)[O-] (centres undefined) | 0.0% | 13µM* | i | -7.6% | i | u
COC(=O)c1ccc2c(=O)n(CCCCCC(=O)N3CCN(c4ccccc4)CC3)c(=O)[nH]c2c1 | 4.0% | 18.4µM* | u | -6.9% | u | 10.3µM*
O=C(c1csc(Nc2ccccc2Cl)n1)N1CCCC1 | -0.8% | -26.7% | 20.6µM* | 8.8% | i | u
CCOc1ccc(-c2cc(C(=O)N3CCCC3)c3ccccc3n2)cc1 | -6.0% | u | x | 20.6% | x | 23.1µM*
COC(=O)c1ccc(Oc2nc3c(c(=O)n(C)c(=O)n3C)n2C(C)C)cc1 | x | u | i | x | i | -23.2%
CNC(=O)/C=C1\NC(C)(C)Cc2c1ccc1ccccc21 | -16.9% | 20.6µM* | u | -13.3% | u | 20.6µM*
Cc1ccc(NC(=S)N(Cc2cccs2)Cc2cc3cc(C)ccc3[nH]c2=O)cc1 | 0.2% | u | i | -9.6% | u | u
Cc1ccc(NC(=O)c2ccc([N+](=O)[O-])o2)cc1S(=O)(=O)N1CCOCC1 | u | 5.17µM* | u | 6.51µM* | u | 4.61µM*
C[C@H](NC(=O)c1nc[nH]c1C(=O)NCCCCCN)C(=O)OC(C)(C)C | 3.9% | -10.3% | i | 8.0% | i | -6.7%
CN(C)c1ccc2ccc3cccc4ccc1c2c34 | x | -24.4% | i | x | i | -19.4%
Cc1[nH]nc(-c2ccc(OCc3cnn(-c4ccccc4)c3)cc2O)c1Oc1ccc(F)cc1 | u | u | i | u | u | u
Cc1onc(-c2ccccc2Cl)c1-c1nc(-c2ccccn2)no1 | -2.3% | u | i | -12.1% | i | 16.4µM*
CN(C)c1ccc(Nc2nc(N)c([N+](=O)[O-])c(N3CCOCC3)n2)cc1 | -11.2% | u | i | -17.9% | i | 25.9µM*
N#Cc1ccc(CN2CCC3(CC2)CCN(C(=O)c2cnccn2)CC3)cc1 | x | 14.0% | x | x | x | 27.4%
CCOC(=O)c1cc(-c2ccccc2)sc1NC(=O)C(C)OC(=O)c1ccncc1 (centres undefined) | 19.6% | 23.1µM* | u | 18.6% | i | 18.4µM*
COc1ccc(CC(=O)n2[nH]c(=O)cc(C)c2=O)cc1OC | -0.1% | u | i | -2.7% | i | 18.4µM*
C[C@@]12C(=O)N(c3cccc(F)c3)C(=O)N1[C@@H]1c3ccccc3OC[C@@H]1[C@H]2c1ccccc1 | u | u | u | -3.1% | u | 14.6µM*
CCOC(=O)C1(CC2CCCCO2)CCN(Cc2nc3ccccc3nc2C)CC1 (centres undefined) | u | u | i | -3.3% | i | u
Cc1noc(N)c1C1(O)C(=O)N(C(C)C)c2ccccc21 (centres undefined) | -4.5% | 6.7% | i | 1.1% | i | -3.4%
O=C(NCCCn1ccnc1)C1CCN(S(=O)(=O)c2ccc(F)cc2)CC1 | -1.8% | 0.9% | i | 21.9% | i | -16.7%
CC(C)(C)c1nnc(NS(=O)(=O)c2ccccc2)s1 | x | 12.0% | x | x | x | 1.6%
NCCCC[C@H]1CN=C(N)N1CC1CCCCC1 | 7.6% | -13.8% | i | 4.1% | i | -2.9%
Cc1cc(CNC(=O)CCN2Cc3cc(Cl)ccc3OC(C)C2)nn1C (centres undefined) | x | -121.3%[9.04 µM] | x | x | x | -9.7%
SMILES | HT1080-NT tox | TDP1 cell CPT | KB-V1 MDR tox | HT1080 IDH1KD tx | KB-3-1 cytotox | DT40 TDP1 no CPT
CC(O)[C@H]1CN=C(N)N1CCCCC1CCCCC1 (some centres undefined) | -24.3% | 9.2µM* | u | -7.2% | u | 8.2µM*
Cc1nc2nc(NC(=O)C(C)(C)C)[nH]n2c(=O)c1Cc1ccccc1 | x | 0.0% | i | x | i | -2.0%
Cc1cc(N2C(=O)C=CC2=O)c([N+](=O)[O-])cc1C | u | 0.82µM* | i | u | i | 1.84µM*
COc1ccc(N(CC(=O)Nc2cc(Cl)ccc2C)S(=O)(=O)c2c(C)noc2C)cc1 | 5.8µM* | 2.91µM* | u | u | 5.8µM* | 3.66µM*
O=C(Nc1ccc(F)c(Cl)c1)c1cc(C2CCCN(S(=O)(=O)c3cccc4cccnc34)C2)on1 (centres undefined) | -10.7% | u | i | -19.2% | i | 25.9µM*
O=C(N/N=C/c1cc(Br)c(O)c(Br)c1)c1cc2c(ccc3ccccc32)o1 | -26.1% | 13µM* | u | u | i | u
COc1ccc(C(=O)N2CCN(c3nc4c(C)c(Cl)ccc4s3)CC2)c(OC)c1 | x | 16.4µM* | i | x | i | 9.2µM*
COc1ccc(NC(=O)c2c(N)c(C(=O)c3ccc(OC)cc3)n3ccccc23)cc1 | x | -22.7% | i | x | i | u
CN(C)CCCNC(=O)c1ccc(-c2cc3nc(NCc4cccnc4)n(C)c(=O)c3s2)cc1 | 0.8% | -26.6% | i | 0.0% | i | -0.3%
Cc1ccc(CN2C(=O)c3ccccc3C2c2nnnn2-c2ccc3c(c2)OCCO3)cc1 (centres undefined) | -15.7% | u | i | u | u | 16.4µM*
Cc1ccc(S(=O)(=O)N2CCOCC2)cc1C(=O)N1c2ccccc2Sc2ccccc21 | -2.9% | u | i | -9.9% | i | 23.1µM*
CCc1cnc2c(c1SCC(=O)Nc1ccc(Cl)cc1)c(=O)n(C)c(=O)n2C | x | -13.1% | i | x | i | -4.8%
O=C(c1ccc(Br)cc1)N(Cc1ccco1)C1CCS(=O)(=O)C1 (centres undefined) | -4.3% | -23.1% | i | -8.5% | i | 21.8%
